# Reference: paper PMC7862700, “An all-to-all approach to the identification of sequence-specific readers for epigenetic DNA modifications on cytosine”
# What was measured:
# Assay in all cases: DAPPL (digital affinity profiling via proximity ligation, sequencing); 10 mM Tris-HCl pH 7.5, 50 mM NaCl, 1 mM DTT, 4% glycerol, room temperature, 30 min; GST-TFs on glutathione beads, 16-mer random dsDNA library, 0.1% formaldehyde crosslink after washing; high values mean tight binding
# Details in all cases: protein: recombinant; tags: N-terminal GST; dsDNA, one strand shown
# ELK1 = target: T1, ELK1 (Homo sapiens, UniProt P19419 1-428)
# T1 sequence: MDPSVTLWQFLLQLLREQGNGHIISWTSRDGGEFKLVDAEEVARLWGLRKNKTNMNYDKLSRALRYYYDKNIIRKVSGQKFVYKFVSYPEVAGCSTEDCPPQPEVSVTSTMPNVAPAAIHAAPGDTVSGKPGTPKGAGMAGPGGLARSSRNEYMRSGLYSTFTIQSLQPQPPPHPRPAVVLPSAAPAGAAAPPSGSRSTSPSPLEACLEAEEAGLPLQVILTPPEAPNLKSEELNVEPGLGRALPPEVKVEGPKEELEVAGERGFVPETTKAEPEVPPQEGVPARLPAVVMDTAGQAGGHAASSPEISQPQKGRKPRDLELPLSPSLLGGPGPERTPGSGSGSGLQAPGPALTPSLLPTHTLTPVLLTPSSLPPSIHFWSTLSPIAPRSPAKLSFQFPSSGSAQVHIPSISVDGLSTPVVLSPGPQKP
# Method in brief: (§1)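 Yeast served to express human transcription factors as GST fusions, which were then captured on glutathione beads and labelled with DNA barcodes. Pooled with a tag-only sample, they were incubated with 200 nmole of a 16-mer random double-stranded DNA library for 30 min at room temperature in Tris/NaCl/DTT/glycerol buffer, washed, crosslinked with 0.1% formaldehyde, ligated by proximity, amplified by PCR and sequenced. Dividing each hexamer's read frequency for a factor by its frequency for the tag-only sample gives the binding signal.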
# GABPA = target: T2, GABPA (Homo sapiens, UniProt Q06546 1-454)
# T2 sequence: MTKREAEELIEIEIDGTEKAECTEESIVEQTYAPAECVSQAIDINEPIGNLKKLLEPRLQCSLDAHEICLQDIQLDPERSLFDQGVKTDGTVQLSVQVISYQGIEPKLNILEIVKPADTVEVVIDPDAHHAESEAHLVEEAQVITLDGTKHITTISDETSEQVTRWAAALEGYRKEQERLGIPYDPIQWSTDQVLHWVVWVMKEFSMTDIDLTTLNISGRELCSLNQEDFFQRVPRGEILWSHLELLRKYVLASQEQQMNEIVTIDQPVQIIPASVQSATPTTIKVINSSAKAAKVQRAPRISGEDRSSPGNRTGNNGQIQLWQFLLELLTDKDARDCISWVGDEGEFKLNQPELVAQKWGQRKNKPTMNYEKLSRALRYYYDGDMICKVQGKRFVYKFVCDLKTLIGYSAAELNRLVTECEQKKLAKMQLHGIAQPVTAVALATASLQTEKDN
# Method in brief: as §1
# ERG = target: T3, ERG (Homo sapiens, UniProt P11308 1-479)
# T3 sequence: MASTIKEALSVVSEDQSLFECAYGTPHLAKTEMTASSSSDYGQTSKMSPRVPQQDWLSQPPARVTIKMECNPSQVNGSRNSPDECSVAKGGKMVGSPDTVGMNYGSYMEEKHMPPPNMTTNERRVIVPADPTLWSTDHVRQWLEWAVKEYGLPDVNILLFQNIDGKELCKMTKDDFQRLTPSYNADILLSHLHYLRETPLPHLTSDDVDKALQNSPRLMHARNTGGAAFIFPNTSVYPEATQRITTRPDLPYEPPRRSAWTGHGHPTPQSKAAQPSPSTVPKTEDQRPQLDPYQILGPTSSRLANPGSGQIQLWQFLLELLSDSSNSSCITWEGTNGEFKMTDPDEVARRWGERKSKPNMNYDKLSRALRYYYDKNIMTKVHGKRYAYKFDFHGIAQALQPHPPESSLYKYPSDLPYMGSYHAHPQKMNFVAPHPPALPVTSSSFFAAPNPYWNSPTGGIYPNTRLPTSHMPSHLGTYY
# Method in brief: as §1
# ELF1 = ELF1 (Homo sapiens, UniProt P32519 1-619)
# Chain of ELF1 (P32519 whole entry): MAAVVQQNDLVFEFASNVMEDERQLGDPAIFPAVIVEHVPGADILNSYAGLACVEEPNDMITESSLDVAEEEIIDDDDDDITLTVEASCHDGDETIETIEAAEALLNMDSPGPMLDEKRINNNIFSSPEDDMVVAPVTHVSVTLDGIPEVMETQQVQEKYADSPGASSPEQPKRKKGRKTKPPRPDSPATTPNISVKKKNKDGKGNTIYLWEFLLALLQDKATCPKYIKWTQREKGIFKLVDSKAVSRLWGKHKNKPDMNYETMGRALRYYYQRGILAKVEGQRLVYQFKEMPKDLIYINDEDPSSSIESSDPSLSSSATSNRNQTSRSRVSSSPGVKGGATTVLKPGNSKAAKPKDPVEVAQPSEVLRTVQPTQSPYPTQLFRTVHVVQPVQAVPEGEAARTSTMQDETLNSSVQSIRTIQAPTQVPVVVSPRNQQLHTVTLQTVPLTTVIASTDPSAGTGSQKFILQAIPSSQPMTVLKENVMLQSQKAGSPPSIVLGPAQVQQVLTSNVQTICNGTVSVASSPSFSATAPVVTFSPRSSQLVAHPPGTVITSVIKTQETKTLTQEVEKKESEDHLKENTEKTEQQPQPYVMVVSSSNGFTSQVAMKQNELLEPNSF
# Method in brief: as §1
# EHF = target: T4, EHF (Homo sapiens, UniProt Q9NZC4 1-300)
# T4 sequence: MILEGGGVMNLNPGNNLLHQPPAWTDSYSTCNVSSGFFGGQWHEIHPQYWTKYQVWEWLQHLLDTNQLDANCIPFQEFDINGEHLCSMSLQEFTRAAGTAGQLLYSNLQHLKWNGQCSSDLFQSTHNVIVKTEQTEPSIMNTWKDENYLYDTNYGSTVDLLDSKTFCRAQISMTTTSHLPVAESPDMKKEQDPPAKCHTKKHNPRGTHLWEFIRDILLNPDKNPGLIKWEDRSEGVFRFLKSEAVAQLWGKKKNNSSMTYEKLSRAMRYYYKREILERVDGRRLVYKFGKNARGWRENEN
# Method in brief: as §1
# SPIB = SPIB (Homo sapiens, UniProt Q01892 1-262)
# Chain of SPIB (Q01892 whole entry): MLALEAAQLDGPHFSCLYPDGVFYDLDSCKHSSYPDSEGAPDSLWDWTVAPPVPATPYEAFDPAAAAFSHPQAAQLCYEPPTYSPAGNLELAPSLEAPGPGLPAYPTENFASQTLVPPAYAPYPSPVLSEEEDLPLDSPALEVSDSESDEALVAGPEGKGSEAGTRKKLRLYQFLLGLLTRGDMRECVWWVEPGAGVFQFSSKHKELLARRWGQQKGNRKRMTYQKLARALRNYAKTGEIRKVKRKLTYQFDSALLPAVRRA
# Method in brief: as §1
# FEV = target: T5, FEV (Homo sapiens, UniProt Q99581 1-238)
# T5 sequence: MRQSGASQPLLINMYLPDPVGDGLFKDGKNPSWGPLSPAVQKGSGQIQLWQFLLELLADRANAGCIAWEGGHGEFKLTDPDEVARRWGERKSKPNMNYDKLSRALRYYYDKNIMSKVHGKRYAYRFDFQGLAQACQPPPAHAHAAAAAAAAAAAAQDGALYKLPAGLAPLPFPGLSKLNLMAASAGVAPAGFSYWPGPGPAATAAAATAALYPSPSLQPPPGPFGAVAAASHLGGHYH
# Method in brief: as §1
# ETV5 = ETV5 (Homo sapiens, UniProt P41161 1-510)
# Chain of ETV5 (P41161 whole entry): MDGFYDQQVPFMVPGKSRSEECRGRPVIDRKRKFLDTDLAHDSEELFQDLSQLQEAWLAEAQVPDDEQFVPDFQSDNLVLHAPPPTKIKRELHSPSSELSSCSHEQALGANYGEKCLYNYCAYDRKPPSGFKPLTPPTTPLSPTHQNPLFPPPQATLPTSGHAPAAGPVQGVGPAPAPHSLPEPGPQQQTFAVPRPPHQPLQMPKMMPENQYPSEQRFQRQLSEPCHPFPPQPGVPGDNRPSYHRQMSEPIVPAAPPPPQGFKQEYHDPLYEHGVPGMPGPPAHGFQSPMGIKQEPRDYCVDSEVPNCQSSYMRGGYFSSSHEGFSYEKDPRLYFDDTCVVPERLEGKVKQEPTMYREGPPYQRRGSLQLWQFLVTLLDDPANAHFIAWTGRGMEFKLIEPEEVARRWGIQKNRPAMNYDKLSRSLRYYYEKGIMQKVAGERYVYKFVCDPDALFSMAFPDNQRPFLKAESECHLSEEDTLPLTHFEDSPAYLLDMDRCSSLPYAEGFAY
# Method in brief: as §1
# ELF4 = ELF4 (Homo sapiens, UniProt Q99607 1-663)
# Chain of ELF4 (Q99607 whole entry): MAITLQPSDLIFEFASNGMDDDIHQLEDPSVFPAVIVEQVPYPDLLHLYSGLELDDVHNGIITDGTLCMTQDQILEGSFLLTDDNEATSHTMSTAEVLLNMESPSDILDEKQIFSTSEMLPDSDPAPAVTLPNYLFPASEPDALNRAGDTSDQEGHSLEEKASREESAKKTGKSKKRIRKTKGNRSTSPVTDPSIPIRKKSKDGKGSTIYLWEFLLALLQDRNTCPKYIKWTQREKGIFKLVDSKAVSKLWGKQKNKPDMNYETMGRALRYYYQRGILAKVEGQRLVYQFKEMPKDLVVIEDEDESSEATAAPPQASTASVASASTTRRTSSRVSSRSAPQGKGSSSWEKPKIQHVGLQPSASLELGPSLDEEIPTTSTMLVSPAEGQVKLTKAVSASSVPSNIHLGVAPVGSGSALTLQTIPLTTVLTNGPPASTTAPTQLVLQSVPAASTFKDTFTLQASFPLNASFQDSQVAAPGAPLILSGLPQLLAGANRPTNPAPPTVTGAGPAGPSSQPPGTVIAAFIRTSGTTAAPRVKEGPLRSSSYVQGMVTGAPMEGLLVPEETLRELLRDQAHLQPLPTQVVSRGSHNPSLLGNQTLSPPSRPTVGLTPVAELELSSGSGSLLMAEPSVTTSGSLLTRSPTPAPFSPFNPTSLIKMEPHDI
# Method in brief: as §1
sequence,measurement,setting,value
CGATGC,binding signal,ELK1,"1.1 fold enrichment (6-mer frequency, TF over GST control)"
same,binding signal,GABPA,"1.19 fold enrichment (6-mer frequency, TF over GST control)"
same,binding signal,ERG,"1.08 fold enrichment (6-mer frequency, TF over GST control)"
same,binding signal,ELF1,"1.02 fold enrichment (6-mer frequency, TF over GST control)"
same,binding signal,EHF,"1.09 fold enrichment (6-mer frequency, TF over GST control)"
same,binding signal,SPIB,"1.06 fold enrichment (6-mer frequency, TF over GST control)"
same,binding signal,FEV,"1.07 fold enrichment (6-mer frequency, TF over GST control)"
same,binding signal,ETV5,"1.11 fold enrichment (6-mer frequency, TF over GST control)"
same,binding signal,ELF4,"1.19 fold enrichment (6-mer frequency, TF over GST control)"
